Measured values: the supplement of paper PMC10105736
Unmarked numbers belong to inactive results.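 Rule for the calls: active = MAPPIT score above the 99th percentile of random reference set scores in the same batch; inactive = at or below it.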

Tests used:
Experiment in all cases: MAPPIT interaction score (arbitrary units); higher = stronger binary interaction signal, active = hit call of the paper
[1] = molecular target: AP-1mu; conditions: MAPPIT configuration: N-C; pair source set: screen_4
Experimental: (§1)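 MAPPIT in HEK293T cells: Drosophila bait and prey ORFs (from the FlyBi ORF collection) were co-transfected in quadruplicate, with two wells stimulated by erythropoietin. Interaction-dependent JAK-STAT activation was read out with a STAT-responsive firefly luciferase reporter. Positive calls use the 99th percentile of random reference set (RRS) scores within each batch […]. Batches Dvs01 and Dvs02 used the N-N configuration and Dvs04 the N-C configuration. Pairs come from FlyBi screens, CuraGen, DPiM, Finley Y2H, Lit-BM-16, Lit-BS-16 and RRS.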

[2] = molecular target: HLH54F; conditions: MAPPIT configuration: N-N; pair source set: Curagen_low_conf
Experimental: as §1

[3] = molecular target: AP-2alpha; conditions: MAPPIT configuration: N-N; pair source set: DPIM
Experimental: as §1

[4] = molecular target: CG9667; conditions: MAPPIT configuration: N-N; pair source set: DPIM
Experimental: as §1

[5] = molecular target: 14-3-3zeta; conditions: pair source set: Lit-BM-16
Experimental: as §1

[6] = molecular target: par-1; conditions: pair source set: Lit-BM-16
Experimental: as §1

[7] = molecular target: yki; conditions: MAPPIT configuration: N-N; pair source set: Lit-BM-16
Experimental: as §1

[8] = molecular target: CG17377; conditions: MAPPIT configuration: N-C; pair source set: screen_4
Experimental: as §1

[9] = molecular target: Mst87F; conditions: MAPPIT configuration: N-N; pair source set: screen_2
Experimental: as §1

[10] = molecular target: lawc; conditions: MAPPIT configuration: N-C; pair source set: screen_3
Experimental: as §1

[11] = molecular target: ACOX1; conditions: MAPPIT configuration: N-N; pair source set: Curagen_low_conf
Experimental: as §1

[12] = molecular target: mbo; conditions: pair source set: Lit-BM-16
Experimental: as §1
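Note: HEK293T cells with Epo stimulation, STAT-responsive firefly luciferase reporter, fold induction versus unstimulated cells divided by the larger fold induction of two negative controls lacking either bait or prey.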

B1: TfIIB (protein)
chain: MASTSRLDNNKVCCYAHPESPLIEDYRAGDMICSECGLVVGDRVIDVGSEWRTFSNEKSGVDPSRVGGPENPLLSGGDLSTIIGPGTGSASFDAFGAPKYQNRRTMSSSDRSLISAFKEISSMADRINLPKTIVDRANNLFKQVHDGKNLKGRSNDAKASACLYIACRQEGVPRTFKEICAVSKISKKEIGRCFKLTLKALETSVDLITTADFMCRFCANLDLPNMVQRAATHIAKKAVEMDIVPGRSPISVAAAAIYMASQASEHKRSQKEIGDIAGVADVTIRQSYKLMYPHAAKLFPEDFKFTTPIDQLPQM
MAPPIT interaction score [1]: 1.05
MAPPIT interaction score [2]: -0.376

B2: Cp38 (protein)
chain: MTRSTYIWALAACLIACASANYGSSQGYGPESGSGASDGGADAASAAAAAAGGAGGAGGEYGGANAGAGALESGADAAGVAQAGQSSYGSDQNIPYKPVNTKGNTLTSSITYPQNKGEILIHRPAPIIVKRPPTKVLVNHPPLVVKPAPVVLHKPPAIVLRKVYVKHHPRRVKVEPVFVNVVKPPAEKYFVNENKQGYGQGSQSHGHGHGHGGHGHGHSGHGHGGHGAGPHGPGPHDGGRALPAYASGADSAAASAGYQLLQSGNQGLSALANIAGEREGPYGPAPSHQHYSAGPAGHGGYAAPAY
MAPPIT interaction score [1]: 0.503

B3: CG10417 (protein)
chain: MGAYLSHPKTDKTSTDQFNELLAVGASSMQGWRNSQEDAHNSILNFDNNTSFFAVYDGHGGAEVAQYCADKLPHFLKNLETYKNGQFEVALKEAFLGFDKTLLDPSIVSILKILAGEHNFVDAEADDYEEEDLAELQEESNLPLNEVLEKYKGLPQKKDLDLKSSDHKENFKMRSPYFRGRRAAALAAEATNKAVMDPSAKPDGSSTSAAAAAAALSADGVANSRNPSNVVNPMAGADSNTTTSINDLSTKNAALKDDSVNDQNEGSNGTDFKHTLVSSSNKKLFATGSNDMTELNQSSKNEFTNSSTSKEFERNINSSQDDEFTDDDADYEENDNVKSPDTSSAESSDCTENDDDGDEDGNEDSDEEETDEDQMANDNFCANMIEEPGKDSGCTAVVCLLQGRDLYVANAGDSRCVISRSGQAIEMSIDHKPEDDEEASRIIKAGGRVTLDGRVNGGLNLSRALGDHAYKTNVTLPAEEQMISALPDIKKLIITPEDEFMVLACDGIWNYMSSEEVVEFVRCRLKDNKKLSTICEELFDNCLAPNTMGDGTGCDNMTAVIVQFKKKLQELQSTIPPNQTEDKLLKTSENVSHSLNDQSASKRCASQNADADDEILEKNNSKRLKTDLEQENIKDRTPSPSNQNEDPTQKAIKEVTIIVSSS
MAPPIT interaction score [3]: 0.508
MAPPIT interaction score [4]: 0.00387

B4: 14-3-3epsilon (protein)
chain: MTERENNVYKAKLAEQAERYDEMVEAMKKVASMDVELTVEERNLLSVAYKNVIGARRASWRIITSIEQKEENKGAEEKLEMIKTYRGQVEKELRDICSDILNVLEKHLIPCATSGESKVFYYKMKGDYHRYLAEFATGSDRKDAAENSLIAYKAASDIAMNDLPPTHPIRLGLALNFSVFYYEILNSPDRACRLAKAAFDDAIAELDTLSEESYKDSTLIMQLLRDNLTLWTSDMQAEEVDPNAGDGEPKEQIQDVEDQDVS
MAPPIT interaction score ([5]; MAPPIT configuration: N-C): 1.51
MAPPIT interaction score ([5]; MAPPIT configuration: N-N): 4.99 (active)
MAPPIT interaction score ([6]; MAPPIT configuration: N-C): -0.702
MAPPIT interaction score ([6]; MAPPIT configuration: N-N): -0.144
MAPPIT interaction score [7]: 0.198

B5: spin (protein)
chain: MSLKHQKQSYQPLPTAAAMDNPAMIQSSGSSGSSSSEEGGSREDVANLSPLGLPTTYSSQQLMPSDTDSMEEERHRLRPHHHHHHPLGEHHHIPGIPPSAVVPSRLSSVGRSQWFTVTVLCFVNLINYMDRFTIAGVLTDVRNDFDIGNDSAGLLQTVFVISYMVCAPIFGYLGDRYSRPWIMAVGVGLWSTTTLLGSFMKQFGWFIAFRALVGIGEASYSTIAPTIISDLFVHDMRSKMLALFYFAIPVGSGLGYIVGSKTAHLANDWRWALRVTPILGIVAVFLILLIKDPVRGHSEGSHNLEATTYKQDIKALVRNRSFMLSTAGFTCVAFVAGALAWWGPSFIYLGMKMQPGNENIVQDDVAFNFGVITMLAGLLGVPLGSFLSQYLVKRYPTADPVICAFGLLVSAPLLTGACLLVNSNSVGTYALIFFGQLALNLNWAIVADILLYVVVPTRRSTAEAFQILISHALGDAGSPYLVGAISEAIMKHLHKNPSDSGLTTELRSMSQVAGSAISNATQVIAEATTSLMETARSSASQEYSDVEQFEGLQYALFSTSFVEVLGGIFFIFTACFIIKDKYNATRGLQDATAQQQQRDERGQIA
MAPPIT interaction score [1]: 2.01
MAPPIT interaction score [8]: 1.62
MAPPIT interaction score [9]: 2.13
MAPPIT interaction score [10]: 1.7

B6: emb (protein)
chain: MATMLTSDEAGKLLDFSQKLDINLLDKIVEVVYTAQGEQLRLAQSILTTLKEHPEAWTRVDSILEYSQNQRTKFYALQILEEVIKTRWKVLPRNQCEGIKKYVVSLIIKTSSDPIVMEQNKVYLNKLNMILVHILKREWPRNWETFISDIVGASKTNESLCMNNMVILKNLSEEVFDFSQGQITQTKAKHLKDTMCSEFSQIFTLCSFVLENSMNAALIHVTLETLLRFLNWIPLGYIFETQQIETLIFKFLSVPMFRNVTLKCLSEIAGLTAANYDENFATLFKDTMVQLEQIVGQNMNMNHVFKHGSDTEQELVLNLAMFLCTFLKEHGKLVEDAKYVDYLNQALMYLVMISEVEDVEVFKICLEYWNSLVEDLYNSEFFHPTLESTKRQQVYPRRRFYAPILSKVRFIMISRMAKPEEVLVVENENGEVVREFMKDTNSINLYKNMRETLVFLTHLDSVDTDRIMTLKLLNQVNGSEFSWKNLNTLCWAIGSISGAFCEEDEKRFLVTVIKDLLGLCEQKKGKDNKAIIASNIMYVVGQYPRFLRAHWKFLKTVVNKLFEFMHETHDGVQDMACDTFIKIAIKCRRYFVTIQPNEACTFIDEILTTMSSIICDLQPQQVHTFYEAVGYMISAQVDQVQQDVLIERYMQLPNQVWDDIISRASKNVDFLKNMTAVKQLGSILKTNVAACKALGHAYVIQLGRIYLDMLNVYKITSENIIQAIEVNGVNVNNQPLIKTMHVVKKETLNLISEWVSRSNDNQLVMDNFIPPLLDAILLDYQRCKVPSAREPKVLSAMAIIVHKLRQHITNEVPKIFDAVFECTLDMINKNFEDFPQHRLSFYELLQAVNAHCFKAFLNIPPAQFKLVFDSVVWAFKHTMRNVADMGLNILFKMLQNLDQHPGAAQSFYQTYFTDILMQIFSVVTDTSHTAGLPNHAIILAYMFSLVENRKITVNLGPIPDNMIFIQEYVASLLKSAFTHLSDNQVKVFVTGLFNLDENVQAFKEHLRDFLIQIREATGEDDSDLYLEEREAALAEEQSNKHQMQRNIPGMLNPHELPEDMQDE
MAPPIT interaction score [11]: 1.6
MAPPIT interaction score ([12]; MAPPIT configuration: N-C): 1.34
MAPPIT interaction score ([12]; MAPPIT configuration: N-N): 1.54
